From PubChem BioAssay AID1159580 (chemical genetic matrix, 2015)
“And” between values parts separate entries of the source, which are not always exact repeats. Identical values can stand only once. Out of some 5,500 compounds screened, about 2,000 (36%) were called active. About 18% were inconclusive and are not listed. Rule as the data show it: active = normalized growth mostly below about 0.91 (no sharp cut-off); inconclusive = no clear call, values can overlap the other calls; inactive = mostly above about 0.92. The list shows a part of the results.

Assay: chemical genetic growth profiling, strain panel (AID 1159580);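 also: tested at 20 µM; growth read once vehicle control cultures reached saturation at 30 °C; 1 = growth at the plate median or of vehicle wells; lower values mean less growth of the strain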
Conditions: growth OD

Measured: normalized growth

CN(C)c1ccc(O)c2c1C[C@H]1C[C@H]3[C@H](N(C)C)C(=O)C(C(N)=O)=C(O)[C@@]3(O)C(=O)C1=C2O
inactive: S. cerevisiae deletion strains, locus YAL013W, strain DEP1, stronger effect = lower value 0.988 | S. cerevisiae deletion strains, locus YBR021W, strain FUR4, stronger effect = lower value 0.915 | S. cerevisiae deletion strains, locus YBR229C, strain ROT2, stronger effect = lower value 0.947 | S. cerevisiae deletion strains, locus YCL029C, strain bik1, stronger effect = lower value 0.992 | S. cerevisiae deletion strains, locus YDL035C, strain GPR1, stronger effect = lower value 0.963 | S. cerevisiae deletion strains, locus YDL074C, strain BRE1, stronger effect = lower value 1 | S. cerevisiae deletion strains, locus YDL101C, strain DUN1, stronger effect = lower value 0.969 | S. cerevisiae deletion strains, locus YDL134C, strain PPH21, stronger effect = lower value 0.976 | S. cerevisiae deletion strains, locus YDL185W, strain tfp1, stronger effect = lower value 0.983 | S. cerevisiae deletion strains, locus YDL192W, strain arf1, stronger effect = lower value 0.962 | S. cerevisiae deletion strains, locus YDR101C, strain arx1, stronger effect = lower value 1 | S. cerevisiae deletion strains, locus YDR150W, strain NUM1, stronger effect = lower value 0.975 | S. cerevisiae deletion strains, locus YDR162C, strain NBP2, stronger effect = lower value 0.964 | S. cerevisiae deletion strains, locus YDR318W, strain mcm21, stronger effect = lower value 0.996 | S. cerevisiae deletion strains, locus YDR388W, stronger effect = lower value 0.997 | S. cerevisiae deletion strains, locus YDR502C, strain sam2, stronger effect = lower value 0.986 | S. cerevisiae deletion strains, locus YEL061C, strain CIN8, stronger effect = lower value 0.984 | S. cerevisiae deletion strains, locus YER110C, stronger effect = lower value 0.974 | S. cerevisiae deletion strains, locus YER155C, strain BEM2, stronger effect = lower value 1.03 | S. cerevisiae deletion strains, locus YER167W, strain BCK2, stronger effect = lower value 0.984 | S. cerevisiae deletion strains, locus YGL078C, strain dbp3, stronger effect = lower value 0.974 | S. cerevisiae deletion strains, locus YGL086W, strain mad1, stronger effect = lower value 0.98 | S. cerevisiae deletion strains, locus YGL248W, strain PDE1, stronger effect = lower value 0.974 | S. cerevisiae deletion strains, locus YGR078C, strain PAC10, stronger effect = lower value 0.966 | S. cerevisiae deletion strains, locus YGR135W, strain pre9, stronger effect = lower value 0.974 | S. cerevisiae deletion strains, locus YGR229C, strain SMI1, stronger effect = lower value 0.987 | S. cerevisiae deletion strains, locus YGR252W, strain gcn5, stronger effect = lower value 0.802 | S. cerevisiae deletion strains, locus YHR030C, strain SLT2, stronger effect = lower value 0.992 | S. cerevisiae deletion strains, locus YHR079C, strain IRE1 (second series), stronger effect = lower value 1 | S. cerevisiae deletion strains, locus YHR079C, strain IRE1, stronger effect = lower value 1.01 | S. cerevisiae deletion strains, locus YHR094C, strain hxt1, stronger effect = lower value 1.01 | S. cerevisiae deletion strains, locus YHR129C, strain ARP1, stronger effect = lower value 0.99 | S. cerevisiae deletion strains, locus YHR200W, strain rpn10, stronger effect = lower value 0.989 | S. cerevisiae deletion strains, locus YIL066C, strain RNR3, stronger effect = lower value 0.96 | S. cerevisiae deletion strains, locus YIL073C, strain SPO22, stronger effect = lower value 0.959 | S. cerevisiae deletion strains, locus YIL125W, strain kgd1, stronger effect = lower value 0.979 | S. cerevisiae deletion strains, locus YIR030C, strain dcg1, stronger effect = lower value 0.987 | S. cerevisiae deletion strains, locus YJL095W, strain BCK1, stronger effect = lower value 0.986 and 0.993 | S. cerevisiae deletion strains, locus YJL134W, strain LCB3, stronger effect = lower value 0.981 | S. cerevisiae deletion strains, locus YJL168C, strain set2, stronger effect = lower value 0.995 | S. cerevisiae deletion strains, locus YJL187C, strain SWE1 (second series), stronger effect = lower value 0.966 | S. cerevisiae deletion strains, locus YJR043C, strain POL32, stronger effect = lower value 0.992 | S. cerevisiae deletion strains, locus YJR066W, strain TOR1, stronger effect = lower value 0.941 | S. cerevisiae deletion strains, locus YJR075W, strain HOC1, stronger effect = lower value 1 | S. cerevisiae deletion strains, locus YKL009W, strain mrt4, stronger effect = lower value 0.974 | S. cerevisiae deletion strains, locus YKL068W, stronger effect = lower value 0.995 | S. cerevisiae deletion strains, locus YKL085W, strain MDH1 (second series), stronger effect = lower value 0.982 | S. cerevisiae deletion strains, locus YKL085W, strain MDH1, stronger effect = lower value 0.982 | S. cerevisiae deletion strains, locus YKL190W, strain CNB1, stronger effect = lower value 0.998 | S. cerevisiae deletion strains, locus YKR001C, strain vps1, stronger effect = lower value 0.966 | S. cerevisiae deletion strains, locus YLR039C, strain RIC1, stronger effect = lower value 0.937 | S. cerevisiae deletion strains, locus YLR058C, strain SHM2, stronger effect = lower value 0.957 | S. cerevisiae deletion strains, locus YLR102C, strain apc9, stronger effect = lower value 0.989 | S. cerevisiae deletion strains, locus YLR113W, strain HOG1, stronger effect = lower value 1.01 | S. cerevisiae deletion strains, locus YLR262C, strain YPT6, stronger effect = lower value 0.895 | S. cerevisiae deletion strains, locus YLR268W, strain sec22, stronger effect = lower value 1.04 | S. cerevisiae deletion strains, locus YLR330W, strain CHS5, stronger effect = lower value 0.989 | S. cerevisiae deletion strains, locus YLR342W, strain FKS1 (second series), stronger effect = lower value 0.851 | S. cerevisiae deletion strains, locus YLR371W, strain rom2, stronger effect = lower value 0.98 | S. cerevisiae deletion strains, locus YLR418C, strain cdc73, stronger effect = lower value 0.909 | S. cerevisiae deletion strains, locus YML016C, strain PPZ1, stronger effect = lower value 0.974 | S. cerevisiae deletion strains, locus YML032C, strain rad52, stronger effect = lower value 1 | S. cerevisiae deletion strains, locus YML124C, strain tub3, stronger effect = lower value 0.991 | S. cerevisiae deletion strains, locus YMR078C, strain ctf18, stronger effect = lower value 0.993 | S. cerevisiae deletion strains, locus YMR223W, strain ubp8, stronger effect = lower value 0.934 | S. cerevisiae deletion strains, locus YMR263W, strain SAP30, stronger effect = lower value 0.991 | S. cerevisiae deletion strains, locus YMR307W, strain GAS1, stronger effect = lower value 0.879 | S. cerevisiae deletion strains, locus YNL067W, strain RPL9B, stronger effect = lower value 1 | S. cerevisiae deletion strains, locus YNL128W, strain TEP1, stronger effect = lower value 0.922 | S. cerevisiae deletion strains, locus YNL153C, strain GIM3, stronger effect = lower value 0.985 | S. cerevisiae deletion strains, locus YNL183C, strain NPR1, stronger effect = lower value 0.968 | S. cerevisiae deletion strains, locus YNL233W, strain BNI4, stronger effect = lower value 1 | S. cerevisiae deletion strains, locus YNL250W, strain rad50, stronger effect = lower value 0.975 | S. cerevisiae deletion strains, locus YNL271C, strain bni1, stronger effect = lower value 0.989 | S. cerevisiae deletion strains, locus YNL298W, strain CLA4, stronger effect = lower value 0.987 | S. cerevisiae deletion strains, locus YNL307C, strain MCK1, stronger effect = lower value 0.997 | S. cerevisiae deletion strains, locus YNL322C, strain KRE1, stronger effect = lower value 0.993 | S. cerevisiae deletion strains, locus YNR052C, strain pop2, stronger effect = lower value 0.978 | S. cerevisiae deletion strains, locus YOL006C, strain TOP1, stronger effect = lower value 0.887 | S. cerevisiae deletion strains, locus YOL012C, strain htz1 0.571 | S. cerevisiae deletion strains, locus YOL147C, strain pex11, stronger effect = lower value 0.994 | S. cerevisiae deletion strains, locus YOR061W, strain CKA2, stronger effect = lower value 0.967 | S. cerevisiae deletion strains, locus YOR069W, strain VPS5, stronger effect = lower value 0.985 | S. cerevisiae deletion strains, locus YOR136W, strain idh2, stronger effect = lower value 0.978 | S. cerevisiae deletion strains, locus YOR144C, strain elg1, stronger effect = lower value 0.996 | S. cerevisiae deletion strains, locus YOR184W, strain ser1, stronger effect = lower value 0.985 | S. cerevisiae deletion strains, locus YOR231W, strain MKK1, stronger effect = lower value 1.01 | S. cerevisiae deletion strains, locus YOR316C, strain cot1, stronger effect = lower value 0.998 | S. cerevisiae deletion strains, locus YPL055C, strain LGE1, stronger effect = lower value 0.958 | S. cerevisiae deletion strains, locus YPL241C, strain CIN2, stronger effect = lower value 0.981 | S. cerevisiae deletion strains, locus YPL256C, strain CLN2, stronger effect = lower value 1.01 | S. cerevisiae deletion strains, locus YPR119W, strain clb2, stronger effect = lower value 0.996 | S. cerevisiae deletion strains, locus YPR141C, strain kar3, stronger effect = lower value 0.997 | S. cerevisiae deletion strains, locus YPR163C, strain tif3, stronger effect = lower value 0.99 | S. cerevisiae deletion strains, locus YPR167C, strain met16, stronger effect = lower value 1 | S. cerevisiae deletion strains, strain wtn01, stronger effect = lower value 1.02 | S. cerevisiae strains, strain wild type, stronger effect = lower value 0.981
